# In article PMC7862700, “An all-to-all approach to the identification of sequence-specific readers for epigenetic DNA modifications on cytosine”:
# Legend:
# Test in all cases: DAPPL (digital affinity profiling via proximity ligation, sequencing); 10 mM Tris-HCl pH 7.5, 50 mM NaCl, 1 mM DTT, 4% glycerol, room temperature, 30 min; GST-TFs on glutathione beads, 16-mer random dsDNA library, 0.1% formaldehyde crosslink after washing; high values mean tight binding
# FLI1 = biological target: T1, FLI1 (Homo sapiens, UniProt Q01543 1-452); details: protein: recombinant; tags: N-terminal GST; dsDNA, one strand shown
# T1 sequence: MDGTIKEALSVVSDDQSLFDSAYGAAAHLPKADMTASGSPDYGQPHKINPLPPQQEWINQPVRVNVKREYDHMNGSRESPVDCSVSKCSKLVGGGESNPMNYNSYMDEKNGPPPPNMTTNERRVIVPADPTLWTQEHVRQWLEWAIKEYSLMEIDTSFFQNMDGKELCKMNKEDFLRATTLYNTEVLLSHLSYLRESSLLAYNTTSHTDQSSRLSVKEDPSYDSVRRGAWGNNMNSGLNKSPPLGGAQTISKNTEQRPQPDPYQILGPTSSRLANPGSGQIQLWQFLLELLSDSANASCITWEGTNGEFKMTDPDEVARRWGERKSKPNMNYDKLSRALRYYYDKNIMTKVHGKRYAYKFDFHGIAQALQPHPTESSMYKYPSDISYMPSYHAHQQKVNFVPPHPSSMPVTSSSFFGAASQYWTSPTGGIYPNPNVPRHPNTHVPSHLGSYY
# Procedure, shortened: (§1)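 Human transcription factors fused to GST were expressed in yeast, captured on glutathione beads, given DNA barcodes and pooled with a GST-only negative control. Pools were incubated with 200 nmole of a 16-mer random double-stranded DNA library in Tris/NaCl/DTT/glycerol buffer at room temperature for 30 min. They were then washed, crosslinked with 0.1% formaldehyde, proximity-ligated (BsaI/T4 ligase, 1 h, 37 °C), PCR-amplified and sequenced on an Illumina NextSeq500. Binding signal is each 6-mer's read frequency for a factor divided by its frequency for the GST control.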
# ELK1 = biological target: T2, ELK1 (Homo sapiens, UniProt P19419 1-428); details: protein: recombinant; tags: N-terminal GST; dsDNA, one strand shown
# T2 sequence: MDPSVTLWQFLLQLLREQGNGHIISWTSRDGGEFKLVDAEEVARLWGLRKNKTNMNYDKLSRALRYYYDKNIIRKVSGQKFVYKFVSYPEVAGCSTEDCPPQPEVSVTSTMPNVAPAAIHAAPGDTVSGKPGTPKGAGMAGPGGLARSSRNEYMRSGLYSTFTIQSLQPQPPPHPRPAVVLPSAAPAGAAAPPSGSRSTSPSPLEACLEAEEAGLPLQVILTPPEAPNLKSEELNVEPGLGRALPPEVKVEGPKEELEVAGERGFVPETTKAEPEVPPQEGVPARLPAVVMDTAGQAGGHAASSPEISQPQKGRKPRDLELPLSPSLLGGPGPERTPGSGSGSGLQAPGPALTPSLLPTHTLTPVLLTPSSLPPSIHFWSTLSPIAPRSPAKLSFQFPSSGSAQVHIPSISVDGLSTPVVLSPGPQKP
# Procedure, shortened: as §1
# GABPA = biological target: T3, GABPA (Homo sapiens, UniProt Q06546 1-454); details: protein: recombinant; tags: N-terminal GST; dsDNA, one strand shown
# T3 sequence: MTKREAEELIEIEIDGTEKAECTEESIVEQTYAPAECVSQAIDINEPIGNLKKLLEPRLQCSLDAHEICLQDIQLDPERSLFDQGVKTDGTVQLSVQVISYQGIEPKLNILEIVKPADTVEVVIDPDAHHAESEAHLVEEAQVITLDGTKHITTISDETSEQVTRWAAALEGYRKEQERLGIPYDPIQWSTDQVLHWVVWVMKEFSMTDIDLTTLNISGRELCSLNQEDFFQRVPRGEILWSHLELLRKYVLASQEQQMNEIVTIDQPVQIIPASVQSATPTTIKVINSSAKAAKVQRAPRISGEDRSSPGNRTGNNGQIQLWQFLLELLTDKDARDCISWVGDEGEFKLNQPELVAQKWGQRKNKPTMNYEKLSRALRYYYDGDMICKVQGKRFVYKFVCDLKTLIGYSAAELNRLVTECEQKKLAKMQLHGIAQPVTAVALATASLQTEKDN
# Procedure, shortened: as §1
# ERG = biological target: T4, ERG (Homo sapiens, UniProt P11308 1-479); details: protein: recombinant; tags: N-terminal GST; dsDNA, one strand shown
# T4 sequence: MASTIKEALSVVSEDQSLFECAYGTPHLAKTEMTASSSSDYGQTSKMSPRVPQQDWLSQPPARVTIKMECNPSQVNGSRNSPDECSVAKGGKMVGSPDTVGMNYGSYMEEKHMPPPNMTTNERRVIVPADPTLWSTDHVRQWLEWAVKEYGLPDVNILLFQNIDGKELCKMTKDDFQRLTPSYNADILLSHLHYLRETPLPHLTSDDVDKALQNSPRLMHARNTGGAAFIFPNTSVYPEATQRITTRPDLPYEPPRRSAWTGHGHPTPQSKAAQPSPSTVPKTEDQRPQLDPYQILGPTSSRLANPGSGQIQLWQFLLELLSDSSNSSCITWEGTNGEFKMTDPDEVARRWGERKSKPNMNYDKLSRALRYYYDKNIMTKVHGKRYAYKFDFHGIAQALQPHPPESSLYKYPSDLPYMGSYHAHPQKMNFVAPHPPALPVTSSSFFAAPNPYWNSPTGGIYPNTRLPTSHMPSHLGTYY
# Procedure, shortened: as §1
# ELF1 = ELF1 (Homo sapiens, UniProt P32519 1-619); details: protein: recombinant; tags: N-terminal GST; dsDNA, one strand shown
# ELF1, sequence (P32519 whole entry): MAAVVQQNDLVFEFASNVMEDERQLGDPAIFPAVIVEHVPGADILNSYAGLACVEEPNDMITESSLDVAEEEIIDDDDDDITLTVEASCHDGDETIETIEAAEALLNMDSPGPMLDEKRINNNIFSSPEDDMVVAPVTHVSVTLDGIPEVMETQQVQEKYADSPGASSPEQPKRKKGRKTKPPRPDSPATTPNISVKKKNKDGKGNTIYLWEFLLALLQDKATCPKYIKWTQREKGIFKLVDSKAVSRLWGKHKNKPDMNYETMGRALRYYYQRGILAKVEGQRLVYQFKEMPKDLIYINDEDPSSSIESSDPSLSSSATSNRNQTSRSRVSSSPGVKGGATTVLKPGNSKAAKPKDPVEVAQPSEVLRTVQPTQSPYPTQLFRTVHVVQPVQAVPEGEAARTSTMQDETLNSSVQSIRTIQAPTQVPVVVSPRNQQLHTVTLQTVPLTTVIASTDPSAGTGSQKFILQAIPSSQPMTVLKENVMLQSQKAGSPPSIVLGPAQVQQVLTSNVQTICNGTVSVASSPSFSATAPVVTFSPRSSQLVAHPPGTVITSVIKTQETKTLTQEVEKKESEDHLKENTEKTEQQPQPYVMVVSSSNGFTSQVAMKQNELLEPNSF
# Procedure, shortened: as §1
# EHF = biological target: T5, EHF (Homo sapiens, UniProt Q9NZC4 1-300); details: protein: recombinant; tags: N-terminal GST; dsDNA, one strand shown
# T5 sequence: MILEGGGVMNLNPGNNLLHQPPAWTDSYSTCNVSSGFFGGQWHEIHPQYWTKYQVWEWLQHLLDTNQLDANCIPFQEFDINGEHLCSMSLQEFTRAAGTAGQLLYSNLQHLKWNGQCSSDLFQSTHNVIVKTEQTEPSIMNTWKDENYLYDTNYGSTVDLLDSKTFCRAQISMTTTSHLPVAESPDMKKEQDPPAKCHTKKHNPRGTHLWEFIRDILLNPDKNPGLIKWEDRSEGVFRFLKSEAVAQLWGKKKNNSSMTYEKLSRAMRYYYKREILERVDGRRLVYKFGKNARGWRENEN
# Procedure, shortened: as §1
# SPI1 = SPI1 (Homo sapiens, UniProt P17947 1-270); details: protein: recombinant; tags: N-terminal GST; dsDNA, one strand shown
# Procedure, shortened: as §1
# SPIB = SPIB (Homo sapiens, UniProt Q01892 1-262); details: protein: recombinant; tags: N-terminal GST; dsDNA, one strand shown
# SPIB, sequence (Q01892 whole entry): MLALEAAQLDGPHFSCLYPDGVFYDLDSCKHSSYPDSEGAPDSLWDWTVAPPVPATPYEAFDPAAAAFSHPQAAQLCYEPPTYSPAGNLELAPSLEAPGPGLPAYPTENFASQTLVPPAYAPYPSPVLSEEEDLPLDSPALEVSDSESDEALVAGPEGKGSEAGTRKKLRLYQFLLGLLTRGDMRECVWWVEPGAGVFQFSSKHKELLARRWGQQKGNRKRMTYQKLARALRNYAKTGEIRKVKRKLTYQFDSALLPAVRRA
# Procedure, shortened: as §1
# ELK3 = biological target: T6, ELK3 (Homo sapiens, UniProt P41970 1-407); details: protein: recombinant; tags: N-terminal GST; dsDNA, one strand shown
# T6 sequence: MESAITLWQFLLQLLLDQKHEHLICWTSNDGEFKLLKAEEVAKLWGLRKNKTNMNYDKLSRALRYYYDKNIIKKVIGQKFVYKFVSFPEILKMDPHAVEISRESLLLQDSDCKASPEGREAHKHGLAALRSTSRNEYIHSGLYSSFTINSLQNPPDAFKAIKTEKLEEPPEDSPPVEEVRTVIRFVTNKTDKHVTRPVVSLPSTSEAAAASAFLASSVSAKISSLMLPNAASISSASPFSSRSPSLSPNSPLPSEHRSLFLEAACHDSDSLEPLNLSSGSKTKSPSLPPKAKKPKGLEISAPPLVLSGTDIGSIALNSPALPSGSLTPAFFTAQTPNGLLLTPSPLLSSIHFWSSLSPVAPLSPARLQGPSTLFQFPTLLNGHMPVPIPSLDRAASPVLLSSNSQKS
# Procedure, shortened: as §1
# FEV = biological target: T7, FEV (Homo sapiens, UniProt Q99581 1-238); details: protein: recombinant; tags: N-terminal GST; dsDNA, one strand shown
# T7 sequence: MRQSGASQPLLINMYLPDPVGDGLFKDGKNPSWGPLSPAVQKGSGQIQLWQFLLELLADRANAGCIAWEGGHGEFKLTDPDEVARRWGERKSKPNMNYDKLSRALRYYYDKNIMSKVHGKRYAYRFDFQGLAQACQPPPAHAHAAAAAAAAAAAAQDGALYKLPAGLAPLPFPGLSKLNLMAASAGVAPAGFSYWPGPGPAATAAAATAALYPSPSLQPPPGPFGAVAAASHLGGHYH
# Procedure, shortened: as §1
# ETV5 = ETV5 (Homo sapiens, UniProt P41161 1-510); details: protein: recombinant; tags: N-terminal GST; dsDNA, one strand shown
# ETV5, sequence (P41161 whole entry): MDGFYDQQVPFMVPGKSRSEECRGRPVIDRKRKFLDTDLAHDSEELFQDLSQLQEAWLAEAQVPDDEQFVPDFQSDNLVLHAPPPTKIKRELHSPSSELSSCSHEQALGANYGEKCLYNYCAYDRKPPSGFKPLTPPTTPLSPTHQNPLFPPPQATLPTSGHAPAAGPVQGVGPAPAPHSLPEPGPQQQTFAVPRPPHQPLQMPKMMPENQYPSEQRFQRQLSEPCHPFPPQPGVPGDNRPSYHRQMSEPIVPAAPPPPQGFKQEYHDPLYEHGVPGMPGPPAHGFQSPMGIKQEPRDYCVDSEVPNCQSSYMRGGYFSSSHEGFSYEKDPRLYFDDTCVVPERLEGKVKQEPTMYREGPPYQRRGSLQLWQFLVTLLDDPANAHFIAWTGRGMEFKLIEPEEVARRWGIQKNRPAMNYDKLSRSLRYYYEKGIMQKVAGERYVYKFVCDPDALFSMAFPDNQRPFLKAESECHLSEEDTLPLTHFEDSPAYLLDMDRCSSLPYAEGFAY
# Procedure, shortened: as §1
# HSF1 = HSF1 (Homo sapiens, UniProt Q00613 1-529); details: protein: recombinant; tags: N-terminal GST; chain copies: 3; dsDNA, one strand shown
# HSF1, sequence (Q00613 whole entry): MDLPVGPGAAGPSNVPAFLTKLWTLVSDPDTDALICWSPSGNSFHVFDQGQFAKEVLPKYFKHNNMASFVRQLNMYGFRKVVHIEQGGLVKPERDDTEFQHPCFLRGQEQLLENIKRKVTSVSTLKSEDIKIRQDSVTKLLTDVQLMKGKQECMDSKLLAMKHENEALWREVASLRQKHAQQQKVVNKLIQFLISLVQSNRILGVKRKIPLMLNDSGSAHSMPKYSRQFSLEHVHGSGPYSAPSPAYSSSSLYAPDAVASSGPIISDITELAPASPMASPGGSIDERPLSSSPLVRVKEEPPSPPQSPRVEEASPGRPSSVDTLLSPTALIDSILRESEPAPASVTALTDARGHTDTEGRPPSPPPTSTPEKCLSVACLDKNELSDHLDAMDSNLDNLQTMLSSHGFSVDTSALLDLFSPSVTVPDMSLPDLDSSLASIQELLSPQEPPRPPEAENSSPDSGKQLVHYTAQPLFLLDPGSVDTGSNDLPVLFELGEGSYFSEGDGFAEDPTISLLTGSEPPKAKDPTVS
# Procedure, shortened: as §1
# SPIC = biological target: T8, SPIC (Homo sapiens, UniProt Q8N5J4 1-248); details: protein: recombinant; tags: N-terminal GST; dsDNA, one strand shown
# T8 sequence: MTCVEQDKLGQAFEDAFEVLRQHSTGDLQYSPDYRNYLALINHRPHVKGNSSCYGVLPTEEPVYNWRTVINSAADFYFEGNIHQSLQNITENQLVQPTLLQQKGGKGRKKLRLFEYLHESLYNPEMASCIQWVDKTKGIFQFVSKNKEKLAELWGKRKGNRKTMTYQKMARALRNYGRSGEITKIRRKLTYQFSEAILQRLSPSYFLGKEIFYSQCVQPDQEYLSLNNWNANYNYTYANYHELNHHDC
# Procedure, shortened: as §1
# ELF4 = ELF4 (Homo sapiens, UniProt Q99607 1-663); details: protein: recombinant; tags: N-terminal GST; dsDNA, one strand shown
# ELF4, sequence (Q99607 whole entry): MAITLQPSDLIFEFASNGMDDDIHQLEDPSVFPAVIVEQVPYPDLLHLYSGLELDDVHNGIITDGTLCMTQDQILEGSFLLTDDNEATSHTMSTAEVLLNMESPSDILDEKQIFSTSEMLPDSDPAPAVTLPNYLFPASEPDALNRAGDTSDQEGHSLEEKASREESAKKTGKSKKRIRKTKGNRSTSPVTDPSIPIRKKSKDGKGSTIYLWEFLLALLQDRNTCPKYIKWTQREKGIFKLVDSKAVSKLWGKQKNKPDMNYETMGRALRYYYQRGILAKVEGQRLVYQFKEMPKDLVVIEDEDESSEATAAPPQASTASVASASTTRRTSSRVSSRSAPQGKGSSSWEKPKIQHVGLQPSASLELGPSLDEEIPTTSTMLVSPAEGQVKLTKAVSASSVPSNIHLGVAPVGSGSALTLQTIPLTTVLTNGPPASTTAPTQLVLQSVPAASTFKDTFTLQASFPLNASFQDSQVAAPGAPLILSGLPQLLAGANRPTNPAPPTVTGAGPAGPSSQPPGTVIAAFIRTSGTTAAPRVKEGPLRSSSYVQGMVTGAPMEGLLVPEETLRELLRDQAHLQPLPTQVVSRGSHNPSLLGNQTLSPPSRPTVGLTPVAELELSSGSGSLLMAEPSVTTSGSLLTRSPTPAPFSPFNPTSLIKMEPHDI
# Procedure, shortened: as §1
# ELK4 = biological target: T9, ELK4 (Homo sapiens, UniProt P28324-2 1-405); details: protein: recombinant; tags: N-terminal GST; dsDNA, one strand shown
# T9 sequence: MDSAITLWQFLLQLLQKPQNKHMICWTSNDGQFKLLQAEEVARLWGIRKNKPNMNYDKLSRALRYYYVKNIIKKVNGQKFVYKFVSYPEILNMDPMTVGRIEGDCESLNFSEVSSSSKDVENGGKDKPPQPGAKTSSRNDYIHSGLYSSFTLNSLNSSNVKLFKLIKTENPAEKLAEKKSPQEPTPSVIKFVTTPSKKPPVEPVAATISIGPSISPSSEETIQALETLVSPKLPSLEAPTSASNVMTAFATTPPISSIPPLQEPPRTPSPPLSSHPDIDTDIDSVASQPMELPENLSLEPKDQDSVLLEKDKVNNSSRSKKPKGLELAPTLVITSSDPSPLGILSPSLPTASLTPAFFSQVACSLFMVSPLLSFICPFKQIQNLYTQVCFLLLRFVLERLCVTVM
# Procedure, shortened: as §1
# ETV2 = biological target: T10, ETV2 (Homo sapiens, UniProt O00321 1-342); details: protein: recombinant; tags: N-terminal GST; dsDNA, one strand shown
# T10 sequence: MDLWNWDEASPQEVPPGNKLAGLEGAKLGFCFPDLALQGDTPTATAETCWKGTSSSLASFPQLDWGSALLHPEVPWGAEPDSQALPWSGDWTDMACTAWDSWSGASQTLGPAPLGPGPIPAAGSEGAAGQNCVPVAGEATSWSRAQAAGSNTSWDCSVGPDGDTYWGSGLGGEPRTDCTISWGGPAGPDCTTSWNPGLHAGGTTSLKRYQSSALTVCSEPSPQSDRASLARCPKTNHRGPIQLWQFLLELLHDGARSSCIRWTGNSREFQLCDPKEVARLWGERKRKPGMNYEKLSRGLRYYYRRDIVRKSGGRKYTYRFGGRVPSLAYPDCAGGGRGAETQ
# Procedure, shortened: as §1
# ELF3 = biological target: T11, ELF3 (Homo sapiens, UniProt P78545 1-371); details: protein: recombinant; tags: N-terminal GST; dsDNA, one strand shown
# T11 sequence: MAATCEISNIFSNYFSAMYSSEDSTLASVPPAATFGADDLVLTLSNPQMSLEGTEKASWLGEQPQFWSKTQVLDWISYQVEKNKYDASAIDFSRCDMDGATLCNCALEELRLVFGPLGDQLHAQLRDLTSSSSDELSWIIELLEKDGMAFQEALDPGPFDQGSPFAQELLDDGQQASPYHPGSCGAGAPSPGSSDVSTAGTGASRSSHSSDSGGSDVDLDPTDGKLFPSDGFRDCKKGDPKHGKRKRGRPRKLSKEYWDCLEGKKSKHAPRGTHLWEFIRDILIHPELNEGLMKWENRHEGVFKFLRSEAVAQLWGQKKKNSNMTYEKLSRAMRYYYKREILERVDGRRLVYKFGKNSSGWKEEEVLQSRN
# Procedure, shortened: as §1
# CRX = CRX (Homo sapiens, UniProt O43186 1-299); details: protein: recombinant; tags: N-terminal GST; dsDNA, one strand shown
# CRX, sequence (O43186 whole entry): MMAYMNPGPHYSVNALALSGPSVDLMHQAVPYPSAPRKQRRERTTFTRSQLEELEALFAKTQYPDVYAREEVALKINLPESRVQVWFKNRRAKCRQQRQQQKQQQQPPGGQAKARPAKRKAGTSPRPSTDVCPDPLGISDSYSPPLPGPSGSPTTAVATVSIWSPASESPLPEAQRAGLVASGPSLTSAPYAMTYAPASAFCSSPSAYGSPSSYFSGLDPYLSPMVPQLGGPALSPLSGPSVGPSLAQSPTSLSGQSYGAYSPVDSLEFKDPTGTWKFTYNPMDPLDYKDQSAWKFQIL
# Procedure, shortened: as §1
# ETV1 = ETV1 (Homo sapiens, UniProt P50549 1-477); details: protein: recombinant; tags: N-terminal GST; dsDNA, one strand shown
# ETV1, sequence (P50549 whole entry): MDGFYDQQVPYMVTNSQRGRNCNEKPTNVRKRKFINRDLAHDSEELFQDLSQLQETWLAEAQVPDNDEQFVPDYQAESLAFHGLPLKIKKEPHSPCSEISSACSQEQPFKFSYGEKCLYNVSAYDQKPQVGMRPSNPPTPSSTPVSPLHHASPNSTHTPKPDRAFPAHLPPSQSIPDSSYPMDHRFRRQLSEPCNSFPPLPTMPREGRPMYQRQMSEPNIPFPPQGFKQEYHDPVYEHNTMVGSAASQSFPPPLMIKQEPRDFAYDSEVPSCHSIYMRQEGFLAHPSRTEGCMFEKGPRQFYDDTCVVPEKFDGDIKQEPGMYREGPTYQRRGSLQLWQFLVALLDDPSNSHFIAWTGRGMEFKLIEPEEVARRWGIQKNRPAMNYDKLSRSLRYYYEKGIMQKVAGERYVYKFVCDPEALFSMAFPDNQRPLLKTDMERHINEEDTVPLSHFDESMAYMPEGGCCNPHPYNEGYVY
# Procedure, shortened: as §1
sequence,measurement,setting,value
AGCTCT,binding signal,FLI1,"1.19 fold enrichment (6-mer frequency, TF over GST control)"
same,binding signal,ELK1,"1.25 fold enrichment (6-mer frequency, TF over GST control)"
same,binding signal,GABPA,"1.17 fold enrichment (6-mer frequency, TF over GST control)"
same,binding signal,ERG,"1.11 fold enrichment (6-mer frequency, TF over GST control)"
same,binding signal,ELF1,"1.23 fold enrichment (6-mer frequency, TF over GST control)"
same,binding signal,EHF,"1.18 fold enrichment (6-mer frequency, TF over GST control)"
same,binding signal,SPI1,"1.04 fold enrichment (6-mer frequency, TF over GST control)"
same,binding signal,SPIB,"1.04 fold enrichment (6-mer frequency, TF over GST control)"
same,binding signal,ELK3,"1.15 fold enrichment (6-mer frequency, TF over GST control)"
same,binding signal,FEV,"1.19 fold enrichment (6-mer frequency, TF over GST control)"
same,binding signal,ETV5,"1.15 fold enrichment (6-mer frequency, TF over GST control)"
same,binding signal,HSF1,"1.25 fold enrichment (6-mer frequency, TF over GST control)"
same,binding signal,SPIC,"1.24 fold enrichment (6-mer frequency, TF over GST control)"
same,binding signal,ELF4,"1.21 fold enrichment (6-mer frequency, TF over GST control)"
same,binding signal,ELK4,"1.22 fold enrichment (6-mer frequency, TF over GST control)"
same,binding signal,ETV2,"1.14 fold enrichment (6-mer frequency, TF over GST control)"
same,binding signal,ELF3,"1.21 fold enrichment (6-mer frequency, TF over GST control)"
same,binding signal,CRX,"1.41 fold enrichment (6-mer frequency, TF over GST control)"
same,binding signal,ETV1,"1.25 fold enrichment (6-mer frequency, TF over GST control)"
